# Measurements published in the supplement of paper PMC3334620.
# In all, about 33,000 sequences were measured (“E-score (-0.5 to 0.5)”: median about -0.053, highest 2% from about 0.37 on). Only a selection was taken, and the highest values are over-represented in it overall.
# Target: Hap1 (UniProt P0CE41)
# Assay: PBM E-score (8-mer binding enrichment) (E-score (-0.5 to 0.5)); higher = stronger / more preferred TF binding
# Conditions: protein concentration: 200 nM; construct: GST-DNA-binding domain
# Protocol: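 Universal 'all 10-mer' protein binding microarrays (Agilent AMADID 015681) probed with GST-tagged S. cerevisiae TFs (full-length or DBD) made by in vitro transcription/translation (PURExpress), about 100-200 nM. Bound TF was detected with fluorescent anti-GST. Each ungapped 8-mer (which stands for itself and its reverse complement) is scored by the PBM enrichment score (E-score), a modified Wilcoxon-Mann-Whitney statistic from -0.5 to +0.5, computed with the Universal PBM Analysis Suite. Scale: above 0.35 generally sequence-specific binding.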
# Chain of UniProt P0CE41 (P0CE41 whole entry): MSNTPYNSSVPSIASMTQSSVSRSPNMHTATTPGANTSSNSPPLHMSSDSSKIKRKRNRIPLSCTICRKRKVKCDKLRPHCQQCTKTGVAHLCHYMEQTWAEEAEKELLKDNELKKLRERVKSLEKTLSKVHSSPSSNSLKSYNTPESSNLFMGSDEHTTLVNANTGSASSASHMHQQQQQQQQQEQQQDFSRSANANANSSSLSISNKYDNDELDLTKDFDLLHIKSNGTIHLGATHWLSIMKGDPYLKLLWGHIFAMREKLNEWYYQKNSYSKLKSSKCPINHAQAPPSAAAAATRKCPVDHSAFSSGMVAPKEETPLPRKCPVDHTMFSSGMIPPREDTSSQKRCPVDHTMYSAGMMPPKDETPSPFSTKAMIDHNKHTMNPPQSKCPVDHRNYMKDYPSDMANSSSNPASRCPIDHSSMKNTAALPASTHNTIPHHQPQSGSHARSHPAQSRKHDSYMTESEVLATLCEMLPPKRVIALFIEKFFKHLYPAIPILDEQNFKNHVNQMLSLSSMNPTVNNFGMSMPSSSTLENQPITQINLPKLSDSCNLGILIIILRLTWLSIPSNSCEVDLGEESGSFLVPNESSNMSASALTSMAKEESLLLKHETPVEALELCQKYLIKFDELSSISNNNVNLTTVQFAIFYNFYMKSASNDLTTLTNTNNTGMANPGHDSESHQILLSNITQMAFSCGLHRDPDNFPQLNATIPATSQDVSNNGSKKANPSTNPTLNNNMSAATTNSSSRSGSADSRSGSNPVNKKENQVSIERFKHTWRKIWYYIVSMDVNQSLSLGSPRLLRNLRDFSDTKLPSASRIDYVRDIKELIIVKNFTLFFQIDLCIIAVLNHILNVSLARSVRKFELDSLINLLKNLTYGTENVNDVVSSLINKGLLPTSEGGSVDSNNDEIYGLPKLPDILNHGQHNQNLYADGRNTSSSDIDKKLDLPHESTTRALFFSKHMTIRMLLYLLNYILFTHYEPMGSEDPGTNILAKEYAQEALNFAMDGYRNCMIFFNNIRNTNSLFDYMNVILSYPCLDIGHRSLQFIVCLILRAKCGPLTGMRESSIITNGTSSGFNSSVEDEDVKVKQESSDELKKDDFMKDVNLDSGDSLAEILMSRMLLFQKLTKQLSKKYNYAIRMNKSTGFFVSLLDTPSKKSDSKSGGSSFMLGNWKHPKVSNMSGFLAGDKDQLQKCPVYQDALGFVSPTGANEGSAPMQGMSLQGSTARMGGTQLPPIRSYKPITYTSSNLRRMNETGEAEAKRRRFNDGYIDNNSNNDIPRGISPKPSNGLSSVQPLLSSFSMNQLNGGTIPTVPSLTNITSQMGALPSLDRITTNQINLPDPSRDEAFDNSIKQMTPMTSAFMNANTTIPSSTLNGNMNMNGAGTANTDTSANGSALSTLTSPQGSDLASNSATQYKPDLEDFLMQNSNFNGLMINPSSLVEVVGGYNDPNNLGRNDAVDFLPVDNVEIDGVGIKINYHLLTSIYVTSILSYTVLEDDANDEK
row,Sequence,PBM E-score
1,CCGGAGTA,0.435
2,CTACCCGA,0.161
3,ACATCCGC,0.347
4,CGTTCGGC,0.291
5,CGGAATTA,0.481
6,GGCCGGAC,0.398
7,ATCTCCCC,0.0474
8,ATCCGATG,0.277
9,ACCGGAAT,0.36
10,GCGATACC,0.192
11,ATACCGGG,0.416
12,ATATCGTA,0.11
13,CACCCCGG,0.264
14,AGAGATGG,-0.0221
15,AAGTGTGC,-0.132
16,GGACCGGA,0.406
17,CCGATACG,0.42
18,CCCGGACA,0.39
19,TATGTACA,-0.124
20,ATTCCGCC,0.295
21,TCAGCAAA,-0.157
22,CACGTCAC,-0.125
23,ATCAGAGC,-0.0942

row,Sequence,PBM E-score
1,AGAAATAA,0.0188
2,ACGGTATA,0.0727
3,AAAGCGGG,-0.0186
4,CGGGCCCG,0.419
5,AGTATGCC,0.0174
6,CAGGACAG,-0.195
7,AGCGGAGC,0.223
8,AGCGGACT,0.287
9,AGTCCCGG,0.322
10,GCGAGAAA,0.116
11,AGCTCCGC,0.306
12,GATAGTGC,-0.0408
13,GCGTTGAC,-0.207
14,ACGGCAAC,-0.0151
15,AAAAGGAA,0.0913
16,TCACGGGA,0.0121
17,CATGCCGA,0.17
18,AGAGGGGA,-0.0354
19,CCCCGTGC,0.269
20,ATTCGGCG,0.278
21,ATCGGAAT,0.363
22,AATTTACC,0.0607
23,CTCGGCGA,0.383

row,Sequence,PBM E-score
1,CTCACAGA,-0.242
2,GTCCACAC,0.0984
3,ACGCCGCC,0.256
4,CCGAGCCA,0.347
5,CGCCGACA,0.215
6,GGTCCGAA,0.434
7,ACTCCGGC,0.389
8,AGTAAAGC,-0.00459
9,ACCCGGTC,0.222
10,CTCCGGCC,0.358
11,ACAGCGCT,-0.0282
12,CGAGCAAG,-0.182
13,AGTCGGTA,0.0714
14,CAGCAGTA,-0.352
15,CCAAATTC,-0.0397
16,ACCGGAGC,0.409
17,CTTCCGAA,0.324
18,ATTTTCCG,0.413
19,CAGTGTTC,-0.0181
20,ATTTTTGA,-0.132
21,ACCTAGGC,-0.18
22,AAATCCCG,0.379
23,CGCTACGA,0.111

row,Sequence,PBM E-score
1,AGCTCGGG,0.363
2,CCGAGCGC,0.384
3,CTAGAGAA,-0.207
4,AGCTGTGC,-0.224
5,GTCACCGA,0.142
6,TCCCCGAA,0.335
7,ACGGCCGC,0.228
8,CGGAGAAC,0.36
9,ATTATCCG,0.391
10,AAGCCGAA,0.334
11,GCCCCATA,-0.00491
12,GGCCTCTA,-0.34
13,CGCAGCAA,-0.197
14,AAGCGGAG,-0.0297
15,ACGTCCGC,0.357
16,CCGACGAG,0.259
17,ACTCCCCG,0.283
18,AACAGGCT,-0.152
19,CGACCGGC,0.232
20,AAGGCCCG,0.196
21,CTATTTCA,-0.0144
22,CCCCCCCC,-0.27
23,GTTCGGAA,0.312

row,Sequence,PBM E-score
1,CTATCCGA,0.113
2,ACTTCTAC,-0.119
3,AAAATTAT,0.122
4,CCGTCCGC,0.231
5,CCGGAACA,0.376
6,TAAAGGCA,-0.0704
7,CCTCCGCG,0.198
8,CACCACAA,-0.117
9,CGAGCGGA,0.37
10,ACCGGCGT,0.282
11,CCCCGAAA,0.348
12,AGGAGCTA,-0.192
13,GTGAGCAC,-0.232
14,GAAACAGC,0.0614
15,CGCCGGCC,0.396
16,CGCAGTCA,-0.0499
17,AACCCCGG,0.456
18,AAGAACTT,-0.101
19,GGCCGTTA,0.333
